Measurements published in PubChem BioAssay AID1458 (National Center for Advancing Translational Sciences (NCATS), 2008).
In all, about 210,000 compounds went through this assay and about 5,900 (2.8%) were called active. Entries that show only a call come without a potency. Roughly 5% stayed inconclusive and do not appear here. Calls follow the shape of the dose curve; as a rule, active = well fitted activation curve with a large enough effect; inconclusive = small, poorly fitted or top-dose-only effect; inactive = no such curve, though single readings can be large or run the other way. For the sample, actives were picked, then their nearest neighbours and some compounds at random.

Test: qHTS Assay for Enhancers of SMN2 Splice Variant Expression; also: nearly all actives have a fitted effect of over 55% in size
Details: HEK293 SMN2-luciferase splicing reporter, luminescence, 30-36 h; series mostly up to 46.1 µM
In short: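 qHTS luciferase splicing reporter: luminescence rises when SMN2 exon 7 is included in transfected HEK293 cells. Compound exposure lasted 30-36 h at 37C, with 4.5 mM final sodium butyrate as control, followed by a ONE-Glo read.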
Potency is read from the fitted curve at half-maximal effect.

Compound | Potency
O=C(Cc1cccc2ccccc12)NCCC1=CCCCC1 | inactive
O=C(Cn1c(=O)n(-c2ccc(F)cc2)c(=O)c2sc3ccccc3c21)NC1CCCC1 | inactive
CCCCCn1c(CCNC(=O)c2ccc(F)cc2)nc2ccccc21 | inactive
Cc1ccc(CNC(=O)CCc2c(C)nc3nc(CNC(=O)OC(C)(C)C)nn3c2C)cc1 | inactive
COc1cc(SC)ccc1C(=O)NCCOc1ccccc1Cl | 12.6 µM (active)
CCCC(=O)Nc1ccc(NC(=O)c2sc3ccccc3c2Cl)cc1 | inactive
CCc1ccccc1NC(=O)CSc1nnc(-c2ccncc2)o1 | inactive
CCOc1ccc(Nc2c(S(=O)(=O)c3ccccc3)cnc3ccccc23)cc1 | inactive
CCOC(=O)c1c(NC(=O)CCl)sc(C(=O)N(CC)CC)c1C | inactive
NS(=O)(=O)c1ccc(NC(=O)COc2ccc(S(=O)(=O)NC3CCCCC3)cc2)cc1 | inactive
COc1ccc2c(c1)c(=O)c(C(=O)c1ccccc1)cn2CC(=O)Nc1ccc2c(c1)OCCO2 | inactive
CCCSc1ncc(Cl)c(C(=O)Nc2sc3c(c2C(=O)NCCOC)CCCC3)n1 | inactive
Cc1ccc(-c2cc(C(=O)NCc3cn(C)nc3C)c3cc(Br)ccc3n2)cc1 | inactive
O=C(NC1CCC(O)CC1)c1ccc(S(=O)(=O)NCc2ccco2)cc1 (configuration not stated) | inactive
O=C(Nc1cccc(-c2nnc(-c3ccccc3)o2)c1)C1CCCO1 (configuration not stated) | inactive
CCc1ccc(CNC(=O)c2cc3cc4ccc(OC)cc4nc3o2)cc1 | inactive
O=C(Nc1nc2ccccc2s1)c1ccc2c(c1)OCO2 | 0.355 µM (active)
CCc1c(C)sc(NC(=O)/C=C/c2ccc3c(c2)OCO3)c1C(=O)OC | inactive
Cc1ccc(C(=O)Nc2ccc(OCc3cc(=O)n4c(C)csc4n3)cc2)cc1 | inactive
O=Cc1ccc(OCc2cn3ccccc3n2)cc1 | 11.2 µM (active)
O=C(O)c1ccc(N/N=C/c2cn(-c3ccccc3)nc2-c2cccs2)cc1 | 7.94 µM (active)
CCOc1ccc(N(CC)C(=O)c2cc3c(=O)oc4ccccc4c3s2)cc1 | inactive
O=C(CSc1nnc(-c2ccc([N+](=O)[O-])cc2)o1)Nc1ccccn1 | 3.16 µM (active)
CN1c2ccccc2-c2nc3ccccc3n2C1c1ccco1 (configuration not stated) | inactive
O=C(/C=C\c1ccc2c(c1)OCO2)NC1(C(=O)Nc2ccc3c(c2)OCCO3)CCCCC1 | inactive
O=C(Nc1ccc(Oc2ccccc2)cc1)c1ccco1 | 15.8 µM (active)
CCn1c2ccccc2c2cc(NC(=O)COc3ccc(C)cc3C)ccc21 | inactive
